In ChEMBL document CHEMBL3988442, “University of Dundee, Small-Polar-MMV Screening Library” (2021):
The campaign covered roughly 48,000 compounds. About 13,000 (27%) showed an effect of 50% or more. The list shows a part of the results.

test system: Wolbachia pipientis; test: Anti-Wolbachia Cell-Based Screen; format: functional; parameters: scale not given: in the data most compounds retested in dose-response had high values; details: 5 µM

Structure (SMILES) | Percent Effect [%]
CCc1cnc(N2CCCOC(CN3CCCC3)C2)nc1 (stereo not given) | -1.454
O=C(NCc1ccoc1)Nc1ccc(CN2CCOC2=O)cc1 | -1.544
O=C1C(Nc2ccc3nccnc3n2)CCN1c1ccccc1 (stereo not given) | 8.259
O=C1CC(c2ccco2)c2sc(C(=O)O)c(-c3ccccc3)c2N1 (stereo not given) | 3.632
Cc1cccc(NC2CCN(C(=O)Nc3cc(F)ccc3F)CC2)n1 | 100.1
N#Cc1ccc(NCc2cc3n(n2)CCCN(C(=O)C2CCC2)C3)nc1 | 102.7
Cc1cc(CSCc2cc(C)on2)on1 | -0.9382
Cc1cc(NC(=O)CCN2CCCC2Cn2cncn2)no1 (stereo not given) | 7.653
COc1ccc(CC(C)Nc2cccc(SC)c2)cc1 (stereo not given) | 111.5
C=C(C)CN(CC)C(=O)c1cc(F)ccc1NS(C)(=O)=O | 23.28
CNc1nc(C)cc(N2CCC(C(=O)O)(n3ccc(C(C)C)n3)CC2)n1 | -25.68
C[C@@H]1CN(C(=O)c2ccc(C#N)nc2)C[C@@]1(O)C1CC1 | -20.15
O=C(C1CCCOC1)N1CCN(CC(F)(F)F)c2ccccc21 (stereo not given) | 120.4
O=c1oc(-c2ccc(F)cc2)nn1CCc1ccccn1 | -9.185
O=C(NN1CCCc2ccccc21)c1c[nH]c(=O)[nH]1 | -8.796
Cc1ncc2c(n1)CCCC2NC(=O)c1ccccc1Cn1cncn1 (stereo not given) | -4.956
COc1cccc(N2CCC(CNC(=O)NCc3ccco3)C2)c1 (stereo not given) | 2.217
Cc1cc(C)c2cc(C(=O)N3CCN(Cc4ccco4)CC3)[nH]c2c1 | 21.49
CN(C)C(CNCc1nc(-c2ccsc2)no1)c1ccco1 (stereo not given) | 15.02
Cc1[nH]c2ccc(Cl)cc2c1CCNc1ncnc2c1CCNC2 | 12.31
CSCCCNc1ncnc2cccc(F)c12 | -37.93
Cc1nc(C2CCN(S(=O)(=O)c3ccc(Cl)cc3)CC2)n[nH]1 | 2.775
CCn1c(C2CCN(C(=O)CCc3cc(Cl)no3)CC2)nn(C)c1=O | 91.1
CCOCCN1CCN(CC(=O)N2CCCC2)CC1CC (stereo not given) | 98.08

Structure (SMILES) | Percent Effect [%]
CC1CN(c2ncccc2C(=O)Nc2cccc3c2CCCC3)CCN1 (stereo not given) | 121.2
CN(C)c1ncc(NS(=O)(=O)c2ccc(OC(F)(F)F)cc2)cn1 | 123.3
O=C(O)C(F)(F)F.O=C(c1cccnc1)N1CCC2(CCN(C(=O)c3ccco3)CC2)C1 | 98.34
CCCN(CC)Cc1ccc(C(=O)NCC2COCCO2)c(=O)[nH]1 (stereo not given) | -4.085
Cc1ccc(-c2cc(N)c(=O)n(CC(=O)NCC3CC3)n2)s1 | -0.7868
CCSCc1cccc(NC(=O)N(C)Cc2ncnn2C)c1 | -22.36
CCN(CC)C(=O)Cn1c(-c2ccc(Cl)cc2)nc(C)c(CCO)c1=O | 119.6
CCN1CCN(C[C@@H]2CN(c3ncc(Cl)cc3Cl)C[C@@H]2CO)CC1 | -5.198
Cc1ncccc1C(=O)Nc1cccc(Cn2ccccc2=O)c1 | 100.7
CNC(=O)c1nc(CN2CCOC(CCCC(C)C)C2)no1 (stereo not given) | 2.803
Cc1ccc(NC2(C(=O)NC(C)c3ncn[nH]3)CCCC2)cc1 (stereo not given) | 4.641
NC1(CN2CCCCC2)CCCCC1 | 100.8
Br.Cn1cc(CN2CCC(c3cc(COc4cccc(Cl)c4)[nH]n3)C2)cn1 (stereo not given) | 108.1
COCCOC[C@]1(CNCc2cccc(OC)c2)C[C@@H](O)[C@@H](O)C1.Cl | 2.999
Cc1cc(Cc2ccccc2C)cc(C2CCCNC2)n1 (stereo not given) | 111.5
COc1cc(C(=O)NC(CC(=O)O)c2cccs2)cc(Cl)c1OC (stereo not given) | 14.71
Cc1noc([C@]23COC[C@H]2CN(C(=O)N2CCCC2)C3)n1 | 106.7
CNC(=O)COc1ccccc1CNCc1c(C)noc1C | -55.32
CN(C)Cc1cc(=O)n2c(n1)CN(C(=O)Cc1ccsc1)CCC2.O=C(O)C(F)(F)F | -8.762
CC(C(=O)N1CCCC1)N1CCC(c2nccn2Cc2cscn2)CC1 (stereo not given) | 9.079
O=C(C1CCOCC1)N1CCc2ncnc(-c3ccccc3)c2CC1 | -2.988
Cc1cc(C(=O)N2CCCC2)ccc1NCC(=O)N1CCCCC1C (stereo not given) | 98.59
CC(C)n1ncc2c1NC(=O)C(C#N)C21CCCCC1 (stereo not given) | 14.23
O=S(=O)(Nc1ccc(Oc2ccc3c(c2)OCO3)cc1)N1CCCCC1 | 108.9

Structure (SMILES) | Percent Effect [%]
Cn1cccc1C(O)CNC(=O)COc1ccc(Cl)cc1Cl (stereo not given) | 19.06
CCCc1nnc(NC(=O)NC2CCOc3ccccc32)s1 (stereo not given) | -4.049
Cc1nc(-c2c(C)noc2C)cc(C2CCN(S(=O)(=O)N(C)C)CC2)n1 | 103.8
Cc1oc(C)c(C(=O)NCc2ccccn2)c1C | -10.25
COc1nc2c(cc1C(=O)N1C[C@@H](N)C[C@H]1C(=O)NC(C)C)CCC2 | 2.559
COC(=O)c1ccc(N2CCC(N(C)c3ccccc3)CC2)nn1 | -3.944
CC1CN(C)CCN1C(=O)c1ccc(-n2cnnc2)cc1 (stereo not given) | -8.678
Cn1cc(C(=O)CC2CCCN2C(=O)c2ccc(Cl)o2)cn1 (stereo not given) | 3.308
Cc1nnsc1CN(C)Cc1ccc(C(=O)Nc2sccc2C#N)cc1 | -8.441
CCN1CC[C@]2(CN(Cc3nccs3)C[C@H]2c2ccccc2)C1=O.O=C(O)C(F)(F)F | -7.222
Cc1nnc(NC(=O)NCc2cc(F)cc(F)c2)s1 | 4.254
Cc1cnn(C2CCCN(C(=O)c3ccc(Cn4ccnc4)cc3)C2)c1 (stereo not given) | 106.9
CC(C)NC(=O)N1CCN(C(=O)N(C)C)CC2(CC(=O)N(C)C2)C1 (stereo not given) | 11.38
NC(=O)CN1CCC(NC2CCCCc3ccccc32)CC1 (stereo not given) | -5.758
CCC(O)CN(Cc1cccc(C(=O)N(C)C)c1)c1ccccc1 (stereo not given) | 6.575
CCOc1cc(CNC(=O)N2CCC(Cc3cnn(C)c3)C2)ccn1 (stereo not given) | 0.1866
Cc1ccc(C(=O)N2CCOC(c3ncc(CN(C)C)[nH]3)C2)cc1F (stereo not given) | 86.38
Cc1ncc(CNc2cnccc2CO)s1 | 7.83
CCn1c(CN(C)C)nnc1C1CCN(Cc2ccc(C)s2)CC1 | -25.38
O=C1CN(CCCNS(=O)(=O)c2cccc(C(=O)NC3CC3)c2)CCN1 | -1.221
CN(C)c1ccc(NC(=O)N2CCCCCC2c2ccncc2)cn1 (stereo not given) | 0.3778
O=C(COc1coc(CN2CCCCC2)cc1=O)Nc1ccc(Cl)cc1 | -2.562
